# In PubChem BioAssay AID1347416 (National Center for Advancing Translational Sciences (NCATS), 2020):
# Out of some 4,100 compounds screened, about 1,600 (39%) were called active. Roughly 25% stayed inconclusive and do not appear here. Calls come from the whole dose curve; as a rule, active = well fitted inhibition curve with a large enough effect; inconclusive = small, poorly fitted or top-dose-only effect; inactive = no such curve, though single readings can be large or run the other way. The list shows a part of the results. A call without a number means that no potency is given here.
# Assay: qHTS Validation assay for Inhibitors of Plasmodium falciparum Dd2 growth in vitro; note: nearly all actives have a fitted effect of over 70% in size
# Conditions: P. falciparum Dd2 in RBCs, SYBR Green growth, 72 h; series mostly up to 28.7 µM
# How it was run: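 P. falciparum Dd2-infected red blood cells (2.5% hematocrit, 0.3% parasitemia) grown 72 h at 37 °C under 5% O2 with compounds in a titration, 29 uM to 0.5 nM final. Growth read as SYBR Green-1 fluorescence after ~16 h lysis; artesunate 300 nM as positive control.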
# Potency is the fitted concentration of half-maximal effect.
row,SMILES,Potency
1,O=S(=O)(c1ccc2ccccc2c1)N1CCN(C(=S)Nc2ccccc2F)CC1,4.22 µM (active)
2,COc1cccc(CN(C)C(=O)CCc2nnc(-c3ccsc3)o2)c1,inactive
3,Nc1cc(Cl)ccc1N1CCCC1,inactive
4,Cc1ccc(-n2cc(CNCCc3ncc(C)[nH]3)c(-c3ccc(F)cc3)n2)cc1,15 µM (active)
5,Cc1nc([C@@H]2CN(C(=O)c3nccc4ccccc34)C[C@H]2C(N)=O)n[nH]1,inactive
6,COc1ccccc1NC(=O)c1nn(C)c2c1CS(=O)(=O)c1ccccc1-2,inactive
7,Cc1ccc(CN2COc3ccc4c(-c5ccccc5)cc(=O)oc4c3C2)cc1,0.842 µM (active)
8,CCOc1nc(N=C(N)N)nc2c(C)cccc12,10.6 µM (active)
9,CCCc1cc(=O)oc2c(C)c(O)c(CN3CCCCC3)cc12,3.35 µM (active)
10,O=C1C(c2ccc(C(F)(F)F)cc2)=C(Nc2ccc(Cl)cc2)c2ccccc21,1.5 µM (active)
11,Cc1cc(N2CCN(C3CCCC3)CC2)n2c(nc3ccccc32)c1C#N,1.06 µM (active)
12,O=C(Nc1ccncc1)c1cc(-c2cccc(Br)c2)nc2ccccc12,13.3 µM (active)
13,COc1ccc(CCN(C)C(=O)CC(c2cccc(F)c2)c2cn(C)c3ccccc23)cc1OC (stereo unspecified),8.41 µM (active)
14,O=C1Nc2ccc(-c3ccccc3F)cc2C(=O)N2CCN(C(=O)c3ccccc3)C[C@H]12,inactive
15,CN(Cc1cccnc1)Cc1ccccc1C(F)(F)F,inactive
16,COc1cc(-c2nc(-c3ccccc3)c(-c3ccc(Br)cc3)[nH]2)cc(OC)c1O,2.11 µM (active)
17,CCC(C)N(CCNC(=O)c1ccc2c(c1)NC(=O)c1ccccc1S2)C1CCCCC1 (stereo unspecified),13.3 µM (active)
18,CCOc1cc(C2c3c(-c4ccccc4O)n[nH]c3C(=O)N2Cc2cccnc2)ccc1O (stereo unspecified),inactive
19,COc1cnc(-c2ccccn2)nc1Oc1ccc(C(C)(C)C)cc1,inactive
20,O=C(c1ccc(F)cc1)N1CCC(c2nn(Cc3ccccc3)c(=O)[nH]2)CC1,inactive
21,Cc1nc(-c2ccc(Cl)cc2)sc1CCNC(=O)c1ccco1,inactive

row,SMILES,Potency
1,CCN(CC)C(=O)c1ccc(-c2nnc3ccc(NC(=O)C4CC4)cn23)cc1,2.99 µM (active)
2,COc1ccc(-c2cc3c(=O)n(CCNC(=O)c4c(F)cccc4Cl)ccn3n2)cc1,inactive
3,COC(=O)c1ccc(Nc2ncnc3c2nc2n3CCCC2)cc1,inactive
4,O=C(c1ccc(F)c(Cl)c1)N1CCN(c2cc(C(F)(F)F)ncn2)CC1,inactive
5,COc1ccc(N2CCN(C(=O)CSc3nc(-c4ccc(C(C)C)cc4)no3)CC2)cc1,0.531 µM (active)
6,COc1ccc(C(=O)N2CCC3(CC2)CC(O)CCO3)c(OC)c1 (stereo unspecified),inactive
7,COC(=O)c1c(-c2c(Cl)cccc2Cl)noc1NC(=O)NN1CCCCC1,2.37 µM (active)
8,CCOc1cc(NC(=S)NC)c(OCC)cc1NC(=O)c1ccco1,inactive
9,Cc1cc(N2CCN(C3CCCCC3)CC2)nc2cccc(O)c12,5.31 µM (active)
10,Cc1ccc(CNCc2cc3c(C(C)(C)C)nn(-c4ccccc4)c3[nH]c2=O)cc1,0.266 µM (active)
11,CCOCCOC1CCN(S(=O)(=O)c2c(C)noc2C)CC1,inactive
12,COc1nc(N=C(N)N)nc2c(C)cccc12,inactive
13,CN(Cc1ccccc1F)C1CCc2ccccc21 (stereo unspecified),inactive
14,Cc1ccc(Nc2nnc(SCC(=O)c3ccc(O)cc3O)s2)cc1,inactive
15,Cc1cc(Nc2nc3ccccc3nc2Cl)n(-c2ccccc2C)n1,0.842 µM (active)
16,CCOC(=O)c1c(C)c(-c2ccccc2)n(CC(=O)NC2CCCCCC2)c1C,inactive
17,OC(CNCC(c1ccco1)N1CCCCC1)c1ccccc1 (stereo unspecified),5.96 µM (active)
18,CCN(CC)CCNC(=O)C12CCCC=C1N(Cc1ccccc1)C(=O)CC2 (stereo unspecified),8.41 µM (active)
19,CC(C)(C)c1ccc(C(=O)N2CCC3(C2)NC(=O)N(Cc2ccc(Cl)cc2)C3=O)cc1 (stereo unspecified),inactive
20,OCc1ccc(CN2CCCC(CCc3c(F)cccc3F)C2)o1 (stereo unspecified),4.22 µM (active)
21,COc1ccc(-n2nc(C(=O)NCC(=O)N3CCN(c4ccccc4OC)CC3)c3ccccc3c2=O)c(OC)c1,2.11 µM (active)

row,SMILES,Potency
1,CC(C)c1nc2c(c(-c3ccc(O)cc3)n1)CCN(CC1CCCCC1)CC2,4.73 µM (active)
2,COCCCNC(=O)C(NC(=O)c1ccc(OC)cc1)C1CCN(C(=O)c2cccc(OC)c2)CC1 (stereo unspecified),inactive
3,Cc1oc(C(C)C)cc1C(=O)N1CC[C@](C)(O)[C@@H](O)C1,inactive
4,Clc1ccc(NNc2ccnc3cc(Cl)ccc23)cc1,1.5 µM (active)
5,CNC(=O)N1CCc2c(sc3ncnc(N(C)C)c23)C1,inactive
6,CCC(=O)N1CCc2cc(Br)cc(S(=O)(=O)N3CCCC(C(=O)NC(C)(C)C)C3)c21 (stereo unspecified),3.35 µM (active)
7,COc1cc(NC(=O)c2cc([N+](=O)[O-])ccc2NC(=O)CNC2CCCCC2C)cc(OC)c1 (stereo unspecified),5.96 µM (active)
8,O=C([C@@H]1C[C@H](Oc2ccccc2)CN1C(=O)c1cc2ccccc2[nH]1)N1CCCC1,inactive
9,Cc1cc(C)cc(Nc2cc(C)nc3nc(C)nn23)c1,5.31 µM (active)
10,Cc1ccncc1C(=O)N1CCCC(c2nnnn2C)C1 (stereo unspecified),inactive
11,Cc1cnc(CCNC(=O)Cn2c(=O)oc3ccccc32)n1C1CC1,inactive
12,Cc1ccc(S(=O)(=O)N2CCC(C(=O)NC3CC3)CC2)cc1,inactive
13,O=C(Nc1ccc(Br)cc1F)c1cc(S(=O)(=O)NC2CCCC2)ccc1F,inactive
14,Nc1nonc1-n1nnc(C(=O)N/N=C/c2ccc(F)cc2)c1-c1ccc2c(c1)OCO2,0.335 µM (active)
15,CCCc1noc(-c2ccn3c(CNC(=O)C(C)Oc4ccccc4)nnc3c2)n1 (stereo unspecified),inactive
16,O=c1[nH]c(N2CCOCC2)nc2c1CCN(Cc1cc(Br)ccc1F)CC2,5.31 µM (active)
17,CC(C)Cc1cc(CNc2nccc(-c3cc(C(=O)O)ccn3)n2)no1,inactive
18,O=C(Nc1sc2c(c1C(=O)NCc1ccco1)CCCC2)c1cc(=O)c2ccccc2o1,10.6 µM (active)
19,COc1ccc(-c2cnc3[nH]cc(CC(=O)NCc4cccnc4)c3c2)cc1OC,1.53 µM (active)
